RE007 growth inh: qHTS Assay for Inhibitors of the HIV-1 protein Vpr; S. pombe RE007 Vpr strain, BacTiter-Glo ATP luminescence, 24 h; Potency, µM (series often up to 92.2 µM), actives largely listed as inhibitors; hit rate 0.21% among 360,000; active = well fitted falling curve with a large enough effect; inconclusive = small, poorly fitted or top-dose-only effect; inactive = no such curve, though single readings can be large or run the other way; note: nearly all actives have a fitted effect of over 50% in size
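Fission yeast RE007 carrying one integrated HIV-1 vpr copy, seeded at OD 0.01 in PMG+AL medium with 23 nL pinned compound. Grown 24 h at 30 degrees; viability read by BacTiter-Glo luminescence after 5 min.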
TbPYK inhibitor: qHTS of Trypanosoma Brucei Inhibitors | pyruvate kinase (Trypanosoma brucei), Q57TT1 | TbPYK enzyme, Kinase-Glo Plus ATP luminescence, 45 min | Potency, µM (highest dose often 76.8 µM), usual class: inhibitors | hit rate 0.12% among 410,000; note: nearly all actives have a fitted effect of over 50% in size
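T. brucei PYK with substrate was exposed to pin-transferred compounds across a concentration series, then started with 130 uM ADP (final). After 45 min at room temperature, Kinase-Glo Plus luminescence was read, normalized and curve-fitted.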
Sm TGR block: qHTS Assay for the Inhibitors of Schistosoma Mansoni Peroxiredoxins; hit rate 3% among 360,000; AID 485364, 2010; Schistosoma mansoni thioredoxin glutathione reductase (TGR), Q962Y6; purified TGR, DTNB reduction, TNB absorbance 405 nm; Potency, µM (titrated, usually from 114 µM), most hits filed as inhibitors; note: nearly all actives have a fitted effect of over 60% in size
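Kinetic colorimetric format: TGR-catalysed, NADPH-driven DTNB reduction monitored via TNB absorbance. Enzyme dispensed at 20 nM; compound exposure 15 min at room temperature before reaction start.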
LmPK inhibitor: qHTS Assay for Inhibitors of Leishmania Mexicana Pyruvate Kinase (LmPK) | Q27686 | purified LmPK, Kinase-Glo ATP luminescence, 1 h | Potency, µM (top dose mostly 57.5 µM), most hits filed as inhibitors | hit rate 0.37% among 290,000 | AID 1721, 2009
Target sequence (Q27686 whole entry, looked up): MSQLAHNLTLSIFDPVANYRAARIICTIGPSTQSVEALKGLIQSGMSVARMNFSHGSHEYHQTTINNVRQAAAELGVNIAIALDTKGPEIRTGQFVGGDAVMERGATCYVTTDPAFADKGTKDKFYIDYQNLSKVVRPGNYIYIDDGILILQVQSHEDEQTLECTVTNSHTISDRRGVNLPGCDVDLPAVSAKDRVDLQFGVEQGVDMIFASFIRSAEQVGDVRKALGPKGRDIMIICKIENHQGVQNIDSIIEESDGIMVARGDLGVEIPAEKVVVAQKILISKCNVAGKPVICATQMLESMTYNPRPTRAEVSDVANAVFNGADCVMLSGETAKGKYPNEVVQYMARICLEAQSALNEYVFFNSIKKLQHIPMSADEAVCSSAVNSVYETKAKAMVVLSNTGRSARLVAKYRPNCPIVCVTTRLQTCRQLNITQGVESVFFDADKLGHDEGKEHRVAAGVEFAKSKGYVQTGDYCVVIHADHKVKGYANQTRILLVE
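0.1 nM LmPK, 0.5 mM PEP, 0.1 mM ADP; 50 mM imidazole pH 7.2, 7 mM MgCl2, 50 mM KCl; 1 h RT. Kinase-Glo luminescence readout, normalized to no-enzyme (full inhibition) and uninhibited wells.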
AMA1 RON2 block: qHTS for Inhibitors of AMA1-RON; Towards Development of Antimalarial Drug Lead: Primary Screen | Plasmodium falciparum AMA1 (3D7) - RON2 peptide interaction | AlphaScreen AMA1-biotinylated RON2 peptide binding | Potency, µM (highest dose often 58.2 µM), most hits filed as inhibitors | hit rate 0.2% among 360,000; note: nearly all actives have a fitted effect of over 45% in size
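AMA1 (3D7) with his tag at 25 nM final met compounds first, then biotinylated RON2 peptide at 25 nM; detection used donor plus acceptor beads, 10 µg/mL apiece, read by AlphaScreen after 30 min at room temperature.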
Hits are given with their value; - = inactive; ? = inconclusive; . = no result shown; [ ] = remark or other dose. A selection: hits, their analogues and other compounds. The true share with any hit is near 3.2%. Unless noted, calls come from the whole dose curve; as a rule, active = well fitted curve in the direction sought with a large enough effect; inconclusive = small, poorly fitted or top-dose-only effect, or another doubt; inactive = no such curve, though single readings can be large; an effect the other way counts as inactive or inconclusive.

SMILES | RE007 growth inh | TbPYK inhibitor | Sm TGR block | LmPK inhibitor | AMA1 RON2 block
COc1ccc2cc(CNc3ccc(OC)c(OC)c3)c(=O)n(CC(=O)Nc3ccc(C)cc3)c2c1 | . | - | - | . | .
O=C(c1cccc2cccc(O)c12)N1CCCCC1 | ? | - | 40µM | - | -
CN1CCN(C2CCN(Cc3ccc(O)c4ncccc34)CC2)CC1 | . | - | 1.6µM | . | .
Cc1ccccc1NC(=S)c1nc2ccccc2[nH]1 | ? | - | - | - | -[11.6 µM]
CCOc1ccc(OCC)c(NC(=O)c2nnn(CC(=O)Nc3ccc(C)cc3C)c2N)c1 | . | - | - | . | .
Cc1cc(OC(C)C(=O)N(Cc2ccc(N(C)C)cc2)Cc2ccco2)ccc1Cl (centres undefined) | . | - | - | . | .
CN(C)S(=O)(=O)c1ccc2c(c1)N(CC(=O)N1CCN(c3ccccc3F)CC1)CCS2 | . | - | - | . | .
Cc1ccc(C)c(NC(=O)C2CCN(c3cc(C)nc4c(-c5ccc(Cl)cc5)c(C)nn34)CC2)c1 | . | - | - | . | .
Cn1cc(C(=O)NCCc2ccccc2)c(=O)c2cc(S(=O)(=O)N3CCCCC3)ccc21 | . | - | - | . | .
O=C(O)CSC1CC(=O)N(c2cccc(Cl)c2)C1=O (centres undefined) | - | - | ? | - | -
COCCn1c(-c2ccc(-c3ccc([N+](=O)[O-])cc3Br)o2)nc2c1c(=O)[nH]c(=O)n2CC(C)C | - | - | 45µM | - | -
CCCNC(=O)Cn1nc(C)c2c(C)n(-c3ccccc3)nc2c1=O | . | - | - | . | .
O=C(/C=C/c1ccccc1)NCc1ccc2c(c1)OCO2 | - | - | - | - | -
COc1cccc(C(=O)Nc2nc3ccccc3[nH]2)c1 | ? | - | - | 14µM | -
CC(NC(=O)c1cccc(OC2CCN(C(=O)C3CC3)CC2)c1)c1ccc(F)cc1 (centres undefined) | - | - | - | - | -
CCOC(=O)c1oc2cc(O)ccc2c(=O)c1-c1ccccc1OC | - | - | - | - | -
CN1CCN(c2ccc(CNC(=O)c3ccc(-c4ccc(F)c(F)c4)c4ccoc34)cc2)CC1 | ? | - | . | . | ?
O=C(NC1(C(F)(F)F)NC(=O)N(CC2CCCCC2)C1=O)c1ccco1 (centres undefined) | - | - | 79µM | - | -
Cc1ccc(/C=C/C(=O)Nc2ccc([N+](=O)[O-])cc2)o1 | - | ? | 16µM | ? | -
CCCSCCCNC(=O)CN1C(=O)COc2ccc(S(=O)(=O)N3CCC(C)CC3)cc21 | . | - | 5.62µM | . | .
O=C1NC(=O)N(c2ccccc2F)C(=O)/C1=C/c1ccc(Sc2nc3ccccc3[nH]2)o1 | ? | ? | 7.1µM | - | -
CC(Sc1nnc(-c2cccs2)n1-c1ccccc1)C(=O)NCc1ccco1 (centres undefined) | - | - | 45µM | - | -
CCOC(=O)c1ccc2c(c1)C1C=CCC1C(C(=O)OCC)N2 (centres undefined) | - | ? | 32µM | - | -
CC(C)Cn1c(N)c(C(=O)CSc2ncccn2)c(=O)n(C)c1=O | - | - | - | . | -
CCN(CC)c1ccc(-c2nc(-c3ccccc3C)no2)cc1[N+](=O)[O-] | . | - | - | . | .
SMILES | RE007 growth inh | TbPYK inhibitor | Sm TGR block | LmPK inhibitor | AMA1 RON2 block
CC(C)c1cnc2c(c1SCc1ccc([N+](=O)[O-])cc1)c(=O)n(C)c(=O)n2C | . | 10µM | - | . | .
CC(=O)Nc1ccc(N/C=C/C(=O)c2ccco2)cc1 | - | - | - | ? | -
CCOc1ccccc1CNC(=O)C1CCN(S(=O)(=O)c2ccc3c(ccn3C)c2)CC1 | . | - | - | . | .
CCCCC1CCC(C(=O)N2CC(=O)Nc3ccc(C)cc3C2c2ccc(F)cc2)CC1 (centres undefined) | . | - | - | . | .
CC(C)c1ccc(S(=O)(=O)Nc2ccc3oc4c(c3c2)C(=O)CC(C)(C)C4)cc1 | . | - | - | . | .
CC(C)(C)c1ccc(COn2c(=O)c(-c3ccco3)[n+]([O-])c3ccccc32)cc1 | -[3.69 µM] | . | 17.8µM | - | -
O=C1C2C3C=CC(C2C(=O)N1c1ccc(O)cc1)C1C2C(=O)N(c4ccc(O)cc4)C(=O)C2C31 (centres undefined) | - | - | 50µM | - | -
Cc1ccc(N2C(=O)C(CC(=O)Nc3cccc(F)c3)N(C3CC3)C2=O)cc1 (centres undefined) | - | - | 50µM | - | -
COc1cc(SC)ccc1C(=O)Nc1c(C)cccc1C | - | - | - | - | -
COC(=O)c1ccc(NC(=O)c2nc(S(=O)(=O)Cc3cccc(C)c3)ncc2Cl)cc1 | - | - | 6.31µM | - | -
COC(=O)C1=C(C)NC(=O)NC1c1ccco1 (centres undefined) | - | - | - | - | -
CCOC(=O)c1ccc(N2C(=O)c3n[nH]c(-c4ccco4)c3C2c2cccc(O)c2)cc1 (centres undefined) | . | - | - | . | .
O=C(Nc1ccc(-c2nc3ccccc3[nH]2)cc1)c1ccc2c(c1)OCO2 | - | - | - | - | ?
CCOc1ccc(CCNC(=O)CS(=O)Cc2nc(-c3ccc(C)cc3)oc2C)cc1 (centres undefined) | - | - | 22µM | - | -
CCc1nn2c(=O)cc(COC(=O)c3cccc(NC(=O)c4ccccc4C)c3)nc2s1 | . | - | - | . | .
CC1(OC(=O)C2CCCC2)C(=O)C=C2C=C(c3ccsc3)N(c3cccc(C#N)c3)C=C2C1=O (centres undefined) | . | . | . | -[11.5 µM] | .
Cc1cc(Cl)n2c(nc3ccccc32)c1C#N | ? | - | 3.2µM | - | -
CC(=O)OCCCNc1cc(Sc2nc3ccccc3s2)c2nonc2c1[N+](=O)[O-] | - | - | 0.1µM | - | -
COC(=O)c1ccc2c(c1O)C(=O)c1ccccc1C2=O | 4.5µM | - | - | - | -
Cc1ccc2c(c1)c(=O)c(C(=O)c1ccncc1)cn2CC(=O)Nc1c(C)cccc1C | . | - | - | . | .
C/C(CC(=O)Nc1ccc(N(C)C)cc1)=N\NC(=O)c1cnccn1 | . | - | 35µM | - | -
Cc1ccc(S(=O)(=O)N2CCN(c3nc(CN4CCCC4)nc4sc(C)c(C)c34)CC2)cc1 | - | - | - | . | -
CCOC(=O)c1c(-c2ccc(C)cc2C)csc1NC(=O)c1ccccc1Cl | . | - | - | . | .
CC(=O)Oc1cccc2c1C(=O)C1CC=CC(OC(C)=O)C1C2=O (centres undefined) | ? | - | . | . | 31.6µM
CCn1c(O)c(/C=N/NC(=O)c2ccccc2)c(=O)[nH]c1=S | - | - | - | - | -
SMILES | RE007 growth inh | TbPYK inhibitor | Sm TGR block | LmPK inhibitor | AMA1 RON2 block
Cc1ccc(CNS(=O)(=O)c2ccc(F)c(F)c2)n1C | - | - | 20µM | - | -
CN(C)C(=O)Oc1ccc(-c2cn3cc(Cl)ccc3n2)cc1 | - | - | - | 12.6µM | -
CC(=O)NCCC(=O)NCc1ccc(F)cc1 | - | - | - | - | -
CCOc1ccc(CN(C)Cc2cc(=O)oc3cc(C)c(Cl)cc23)cc1 | - | - | - | - | -
CC(C)(C)C1=C(C#N)C(c2ccc3c(c2)OCO3)C(C#N)=C(N)O1 (centres undefined) | - | - | 2µM | - | -
COc1cccc(C(c2c(O)nc(SC)n(C)c2=O)c2c(O)nc(SC)n(C)c2=O)c1 | - | - | 7.1µM | - | -
CCOc1ccc(/C=C2\SC(=O)N(CCNC(=O)C3COc4ccccc4O3)C2=O)cc1OC (centres undefined) | - | - | 35µM | - | -

High-throughput results as filed in PubChem BioAssay.
